In the library only some 11% were active in any assay of this set; here they are far more common.
Gal4-VP16 FLuc – VP16 counterscreen qHTS for inhibitors of ROR gamma transcriptional activity; Drosophila S2 Gal4-VP16 UAS-luciferase, luminescence, 20 h; Potency, µM (top dose mostly 53.6 µM), hits mostly inhibitors; actives 3.5% (n = 310,000);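 further: Gal4-VP16 expression switched on by copper sulfate through the metallothionein promoter; nearly all actives have a fitted effect of over 50% in size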
SW480 rerep – A quantitative high throughput screen for small molecules that induce DNA re-replication in SW480 colon adenocarcinoma cells; SW480 DNA re-replication, Hoechst DNA content imaging, 48 h; Potency, µM (doses to about 46.1 µM), usual class: activators; actives 1.8% (n = 340,000); AID 624297, 2012; further: nearly all actives have a fitted effect of over 55% in size
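250 cells/well; 23 nL cpd via pin tool; 48 hr, 37 C, 5% CO2; Hoechst 40 min; imager read of total nuclear intensity, ex 405/em 500-530 nm.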
MCF10A rereplic – A quantitative high throughput screen for small molecules that induce DNA re-replication in MCF 10a normal breast cells; MCF 10A DNA re-replication, Hoechst nuclear intensity, 48 h; Potency, µM (top dose mostly 46.1 µM), actives largely listed as activators; actives 2.9% (n = 350,000); AID 624296, 2012; further: nearly all actives have a fitted effect of over 50% in size
RORg inh – qHTS for inhibitors of ROR gamma transcriptional activity; Nuclear receptor ROR-gamma (Mus musculus), P51450; Drosophila S2 Gal4-RORgamma UAS-luciferase reporter, 20 h; Potency, µM (doses to about 53.6 µM), most hits filed as inhibitors; actives 5.4% (n = 310,000); AID 2551, 2010; further: nearly all actives have a fitted effect of over 60% in size
Target sequence (P51450 whole entry, looked up, the tested form may be a part): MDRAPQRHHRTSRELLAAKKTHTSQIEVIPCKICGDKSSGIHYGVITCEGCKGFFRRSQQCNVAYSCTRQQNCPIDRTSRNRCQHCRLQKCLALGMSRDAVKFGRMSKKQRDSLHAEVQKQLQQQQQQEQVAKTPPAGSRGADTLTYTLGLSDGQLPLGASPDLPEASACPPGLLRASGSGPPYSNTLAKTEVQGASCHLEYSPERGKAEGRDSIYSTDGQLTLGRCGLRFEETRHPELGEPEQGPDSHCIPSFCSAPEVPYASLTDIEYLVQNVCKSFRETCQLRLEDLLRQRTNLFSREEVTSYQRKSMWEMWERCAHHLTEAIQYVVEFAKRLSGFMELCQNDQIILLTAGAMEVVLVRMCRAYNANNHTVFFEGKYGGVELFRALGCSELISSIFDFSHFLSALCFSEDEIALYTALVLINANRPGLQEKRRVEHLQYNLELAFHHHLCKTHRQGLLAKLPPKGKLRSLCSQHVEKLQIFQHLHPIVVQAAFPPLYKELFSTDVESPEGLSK
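Luminescence from a UAS-regulated Photinus luciferase reporter in stably transfected Drosophila Schneider cells is measured; decreased signal marks ROR gamma inhibition. Fusion expression is induced by 700 uM copper sulfate for 20 hr.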
IL-1B inflam inh – qHTS for Inhibitors of Inflammasome Signaling: IL-1-beta AlphaLISA Primary Screen | THP-1 LPS/ATP IL-1B secretion, AlphaLISA, 16 h; stronger effect = lower value | activity change, % at 57.5 µM | actives 4.7% (n = 360,000) | AID 743279, 2014; in the data active means activity change below about -50%; inconclusive means mostly about -30% to -49%
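THP-1 cells pretreated 1 hr with compounds (up to 57.5 uM final), then stimulated with LPS (250 ng/mL final) plus ATP (1.25 mM final); secreted IL-1B measured by AlphaLISA after 16 hr, decreased signal indicating inhibition.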
Large screens that a line does not name were inactive; ! = not confirmed by another sample. Unless noted, the call rests on the fitted dose curve; in most records, active means well fitted curve in the direction sought with a large enough effect; inconclusive means small, poorly fitted or top-dose-only effect, or another doubt; inactive means no such curve, though single readings can be large; an effect the other way counts as inactive or inconclusive.

O=C(CNC(=O)c1ccccc1F)NCC(c1cccs1)N1CCOCC1 (centres undefined)	none (no result: Gal4-VP16 FLuc, RORg inh)
CC(/C=N/n1c(-c2cc(C)[nH]n2)n[nH]c1=S)=C\c1ccccc1	Gal4-VP16 FLuc inconclusive, RORg inh 8.9µM
CCCCN(CCCC)C(=S)NC(=O)c1ccccc1Cl	Gal4-VP16 FLuc 2µM, RORg inh 0.708µM
O=S(=O)(c1ccc2c(c1)OCCO2)N1CCC(c2nc3ccc(Cl)cc3[nH]2)CC1	MCF10A rereplic inconclusive, IL-1B inflam inh -72
O=C(NCc1nnc(SCc2ccc(C(F)(F)F)cc2)n1-c1ccccc1)C12CC3CC(CC(C3)C1)C2	Gal4-VP16 FLuc inconclusive, MCF10A rereplic 16µM, RORg inh 14µM
Cc1c(Cc2ccccc2)c(=O)oc2cc(OCC(=O)NCc3ccccn3)ccc12	SW480 rerep inconclusive, IL-1B inflam inh -51.6
O=C1N=C(N2CCCCC2)S/C1=C/C1=Cc2ccccc2OC1	MCF10A rereplic 18.4µM
CC1(C(=O)Nc2ccc3[nH]ncc3c2)CCN1C(=O)C/C=C/c1ccccc1 (centres undefined)	none (no result: Gal4-VP16 FLuc, SW480 rerep, MCF10A rereplic, RORg inh)
O=C1[C@H](Cc2ccccc2)NCCCC[C@H](c2ccc(Cl)cc2)N1Cc1ccc(Cl)cc1	MCF10A rereplic inconclusive, IL-1B inflam inh inconclusive (no result: Gal4-VP16 FLuc, RORg inh)
CCN(CC)C(=O)c1[nH]cnc1C(=O)N[C@@H](CC(C)C)C(=O)OCc1ccccc1	none
CC1CCCCN1S(=O)(=O)c1cccc2nonc12 (centres undefined)	none
Cn1cc([C@]2(O)C(=O)Nc3c(F)cccc32)c2ccccc21	none (no result: Gal4-VP16 FLuc, SW480 rerep, MCF10A rereplic, RORg inh)
Cc1cc(C)cc(NC(=S)NCc2ccncc2)c1	RORg inh inconclusive
CCOc1ccc(NC(=O)CN(C)C(=O)C2CC(=O)N(c3cccc(SC)c3)C2)cc1OCC (centres undefined)	none (no result: Gal4-VP16 FLuc, RORg inh)
CCc1cc2cc(C)ccc2nc1SCC(=O)N1CC(=O)Nc2ccccc21	MCF10A rereplic inconclusive, IL-1B inflam inh -74
Cc1cccc(-c2nnc(SCC#N)n2Cc2ccccc2)c1	none
CC(C)CN1CN(Cc2ccco2)CNC1=S	Gal4-VP16 FLuc inconclusive, RORg inh 2.24µM
COc1ccc(Nc2nc(-c3cccs3)nc3ccccc23)c(OC)c1	SW480 rerep inconclusive, MCF10A rereplic inconclusive
Cc1nnc(NC(=O)CSc2ccc3nnc(-c4ccccn4)n3n2)s1	none
Cc1ccc(C)c(SCC(=O)Nc2nnc(-c3ccccc3)o2)c1	Gal4-VP16 FLuc 5.01µM, RORg inh 2µM
Fc1cccc(Cl)c1C1Nc2cccc3cccc(c23)N1	none (no result: Gal4-VP16 FLuc, RORg inh)
O=C(CC1C[C@H](C(=O)N2CCCCC2)[C@@]2(CCc3ccccc3)c3[nH]c4ccccc4c3CCN2C1=O)NCc1ccco1 (some centres undefined)	IL-1B inflam inh -60.0 (no result: Gal4-VP16 FLuc, RORg inh)
CCOC(=O)c1ccc(NC(=O)C23CCC(C)(C(=O)O2)C3(C)C)cc1 (centres undefined)	none
CC(C)(C)c1cc(C(=O)NNC(=O)Nc2ccccc2)n(Cc2ccccc2)n1	MCF10A rereplic inconclusive, RORg inh 0.063µM
Cc1cn([C@H]2C[C@H](N=[N+]=[N-])[C@H](CO)O2)c(=O)[nH]c1=O	none (no result: IL-1B inflam inh)
CC(C)(C)OC(=O)N1CCN(C(=O)c2ncn(Cc3ccccc3)c2C(=O)N2CCN(C(=O)OC(C)(C)C)CC2)CC1	none (no result: Gal4-VP16 FLuc, RORg inh)
O=C(CCC(=O)NC1CCCCC1)Nc1cccnc1	none
CC(C)=CCC/C(C)=C/CNC(=O)C[C@H]1C[C@H](C(=O)N2CCOCC2)[C@@]2(CCC3CCCC3)c3[nH]c4cc(-c5ccco5)ccc4c3CCN2C1=O	none (no result: Gal4-VP16 FLuc, RORg inh)
Cc1ccc(C(=O)NC(=S)N2CC(C)OC(C)C2)cc1[N+](=O)[O-] (centres undefined)	Gal4-VP16 FLuc 0.708µM, SW480 rerep inconclusive, RORg inh 0.398µM
CCNC(=O)C1(C)CCCCN1Cc1ccc(C#N)cc1 (centres undefined)	none (no result: Gal4-VP16 FLuc, SW480 rerep, MCF10A rereplic, RORg inh)
COc1ccc(C(C(=O)NCc2ccccc2)n2c(=O)c(-c3cc4ccccc4[nH]3)nc3ccccc32)cc1 (centres undefined)	none (no result: Gal4-VP16 FLuc, SW480 rerep, MCF10A rereplic, RORg inh)
COc1ccc(/C=C2/CCCC(CN(C)C)C2=O)cc1 (centres undefined)	SW480 rerep 9.2µM, MCF10A rereplic 2.9µM, IL-1B inflam inh -72 (no result: Gal4-VP16 FLuc, RORg inh)

Source: PubChem BioAssay
